Earlier results on 20 compounds are cited in PubChem BioAssay AID977611.

The data set in a line: PubChem AID 977611. The following applies: PDB protein-ligand complexes, literature Kd.

About 3,900 (100%) of roughly 3,900 compounds were called active. The limit is not given here; nearly all actives have Kd up to about 4200 µM. The set was probably picked from earlier hits. This is one part of the list. Where a SMILES comes first, the peptide text is derived from it. Non-standard residues stand in square brackets, D forms with d. Square brackets hold non-standard residues; d marks the D form. Residues, ends and D or L forms follow the SMILES beside them. Peptide text beside a SMILES is read from it. [ ]: non-standard residue; d: D form. ξ: configuration not given here. *: point of attachment. X1 = O=C(O)c1cc(NC(=S)*)ccc1-c1c2ccc(=O)cc-2oc2cc(O)ccc12; Phe(3,4-Cl2) = N[C@@H](Cc1ccc(Cl)c(Cl)c1)C(=O)O; Orn(CH(NH2)2) = NC(N)NCCC[C@H](N)C(=O)O; ΔPro = O=C(O)[C@@H]1C=CCN1; Nva = CCC[C@H](N)C(=O)O; ξE = NC(CCC(=O)O)C(=O)O; Ahx = NCCCCCC(=O)O

For `C[C@H](NC(=O)[C@H](CCCNC(N)N)NC(=O)[C@@H](N)CCCCN)C(=O)N[C@@H](CO)C(=O)N[C@@H](CCCNC(N)N)C(=O)N[C@@H](Cc1c[nH]c2ccccc12)C(=O)N[C@@H](CC(=O)O)C(=O)N[C@@H](CCC(=O)O)C(=O)N[C@H](C(=O)N1CCC[C@H]1C(=O)O)[C@@H](C)O` (H-K[Orn(CH(NH2)2)]AS[Orn(CH(NH2)2)]WDETP-OH), where the note is “protein: Splicing factor 45(SPF45-UHM), PDB entry 2peh”, the Kd is 1100 nM (active).

With `CCC[C@H](NC(=O)[C@H](Cc1c[nH]c2ccccc12)NC(=O)[C@H](CC(C)C)NC(=O)[C@H](CC(=O)O)NC(=O)[C@H](CO)NC(=O)[C@H](Cc1ccccc1)NC(=O)[C@@H](NC(=O)C(N)CCC(=O)O)[C@@H](C)O)C(=O)N[C@@H](CC(C)C)C(=O)N[C@@H](CC(C)C)C(=O)N1CCC[C@H]1C(=O)N[C@@H](CCC(=O)O)C(=O)O` (stereo partly specified) (H-[ξE]TFSDLW[Nva]LLPE-OH), the Kd (protein: Mdm4 protein, PDB entry 3dab) was 210 nM (active).

As for `CC[C@H](C)[C@H](NC(=O)[C@H](CCC(=O)O)NC(=O)[C@H](CO)NC(=O)[C@@H](N)CCCNC(N)N)C(=O)N[C@H](C(=O)N[C@@H](CO)C(=O)N[C@H](C(=O)N[C@@H](C)C(=O)N1CC=C[C@H]1C(=O)N[C@@H](CO)C(=O)N[C@@H](CO)C(=O)N[C@@H](Cc1c[nH]c2ccccc12)C(=O)N[C@H](C(=O)N[C@H](C(=O)N1CCC[C@H]1C(=O)NCC(=O)N1CCC[C@H]1C(=O)O)C(C)C)C(C)C)[C@@H](C)O)[C@@H](C)CC` (H-[Orn(CH(NH2)2)]SEIISTA[ΔPro]SSWVVPGP-OH), the Kd (protein: B-cell lymphoma 6 protein, PDB entry 3bim) was 1320 nM (active).

For the compound `NCc1cccc2c1OCCCO2`, the dissociation constant Kd (protein: CATIONIC TRYPSIN, PDB entry 4ab8) was 136000 nM (active).

As to `CCCOc1ccc2cccc(-n3cc(NC(N)=O)c(C(N)=O)n3)c2c1`, the Kd (protein: Tyrosine-protein kinase ITK/TSK kinase domain, PDB entry 4m13) was 200 nM (active).

`COc1ccc2cccc(-n3cc(NC(N)=O)c(C(N)=O)n3)c2c1`: under “protein: Tyrosine-protein kinase ITK/TSK kinase domain, PDB entry 4m0z”, the Kd is 6400 nM (active).

Regarding `NC(=O)Nc1cn(-c2cccc3ccccc23)nc1C(N)=O`, under “protein: Tyrosine-protein kinase ITK/TSK kinase domain, PDB entry 4m0y”, the Kd is 350 nM (active).

As to `CCOc1ccc2cccc(-n3cc(NC(N)=O)c(C(N)=O)n3)c2c1`, the Kd (protein: Tyrosine-protein kinase ITK/TSK kinase domain, PDB entry 4m12) is 900 nM (active).

`CC(C)Oc1ccc2cccc(-n3cc(NC(N)=O)c(C(N)=O)n3)c2c1`: the Kd (protein: Tyrosine-protein kinase ITK/TSK kinase domain, PDB entry 4m14) was 200 nM (active).

For the compound `CC(C)C[C@H](NC(=O)[C@H](CCCCN)NC(=O)[C@H](CCCNC(N)N)NC(=O)[C@H](C)N)C(=O)N[C@@H](CC(=O)O)C(=O)O` (H-A[Orn(CH(NH2)2)]KLD-OH), for the setting “protein: Coatomer subunit beta', PDB entry 4j84”, the Kd is 20400 nM (active).

Take H-AAKKLV-OH: under “protein: Coatomer subunit beta', PDB entry 4j73”, the Kd is 27700 nM (active).

On to `CC(C)C[C@H](NC(=O)[C@H](C)N)C(=O)N[C@@H](CCCCN)C(=O)N[C@@H](CCCNC(N)N)C(=O)N[C@@H](CCCNC(N)N)C(=O)N[C@@H](CC(N)=O)C(=O)N[C@H](C(=O)O)C(C)C` (HELM PEPTIDE1{A.L.K.[NC(N)NCCC[C@H](N[*:1])C(=O)[*:2]].[NC(N)NCCC[C@H](N[*:1])C(=O)[*:2]].N.V}$$$$V2.0), for which the dissociation constant Kd (protein: Importin-?, PDB entry 1iq1) is 35 nM (active).

For `S=CNc1ccc2oc(C3=NCCN3)cc2c1`, the Kd reads like this: (protein: Chitinase A, PDB entry 3ary) 1000 nM (active); (protein: Chitinase A, PDB entry 3arz) 1000 nM (active).

For the compound `CN(C)CCOc1ccc(-c2nc(-c3ccc4c(c3)CC/C4=N/O)c(-c3ccncc3)[nH]2)cc1`, under “protein: B-Raf kinase domain, PDB entry 2fb8”, the Kd was 0.16 nM (active).

`O=S(=O)(c1ccc(O)cc1O)n1cc2cc(O)cc(O)c2c1`: where the note is “PDB entry 4mpn”, the Kd is 239 nM (active).

In the case of `O=S(=O)(c1ccc(O)cc1O)n1cc2ccccc2c1`, the Kd (PDB entry 4mpc) is 711 nM (active).

Turning to `O=C(c1ccc(O)cc1O)n1cc2ccccc2c1`, the Kd (PDB entry 4mp7) was 1830 nM (active).

For `CC(C)C[C@H](NC(=O)[C@H](CCC(=O)O)NC(=O)[C@H](CO)NC(=O)[C@H](CC(=O)O)NC(=O)[C@H](CO)NC(=O)[C@H](CC(=O)O)NC(=O)[C@H](CCC(=O)O)NC(=O)[C@H](CCC(N)=O)NC(=O)[C@H](CO)NC(=O)CN)C(=O)N[C@@H](CCC(=O)O)C(=O)N[C@@H](CCC(N)=O)C(=O)N[C@@H](Cc1ccc(O)cc1)C(=O)N[C@@H](Cc1ccccc1)C(=O)N[C@H](C(=O)N[C@@H](C)C(=O)N[C@@H](CCCNC(N)N)C(=O)N[C@@H](Cc1c[nH]c2ccccc12)C(=O)O)[C@@H](C)O` (H-GSQEDSDSELEQYFTA[Orn(CH(NH2)2)]W-OH), the Kd (protein: DAXX N-Terminal Helical Bundle Domain (55-144), PDB entry 2kzu) was 60000 nM (active).

Take `CSCC[C@H](NC(=O)[C@H](CC(C)C)NC(=O)[C@H](Cc1ccccc1)NC(=O)[C@H](CC(=O)O)NC(=O)[C@H](Cc1ccc(O)cc1)NC(=O)[C@H](Cc1c[nH]c2ccccc12)NC(=O)[C@@H](NC(=O)[C@@H](NC(=O)[C@H](CCCNC(N)N)NC(=O)[C@@H](N)CO)C(C)C)[C@@H](C)O)C(=O)N[C@@H](CCC(=O)O)C(=O)N[C@@H](CC(=O)O)C(=O)O` (H-S[Orn(CH(NH2)2)]VTWYDFLMED-OH): the Kd (protein: Guanine nucleotide-binding protein G, PDB entry 1y3a) was 3900 nM (active).

As for `CC(C)C[C@H](NC(=O)[C@H](C)NC(=O)[C@H](Cc1ccc(Cl)c(Cl)c1)NC(=O)[C@H](Cc1c[nH]c2ccccc12)NC(=O)[C@H](CCC(=O)O)NC(=O)[C@H](CCC(=O)O)NC(=O)[C@H](CC(C)C)NC(=O)[C@H](CC(=O)O)NC(=O)[C@H](CC(=O)O)NC(=O)[C@H](C)NC(=O)[C@@H](NC(=O)[C@H](Cc1ccccc1)NC(=O)[C@H](CC(=O)O)NC(=O)CCCCCNC(=S)Nc1ccc(-c2c3ccc(=O)cc-3oc3cc(O)ccc23)c(C(=O)O)c1)[C@@H](C)O)C(N)=O` ({X1-Ahx}-DFTADDLEEW[Phe(3,4-Cl2)]AL-NH2), the Kd (protein: Replication protein A 70 kDa DNA-binding subunit, PDB entry 4nb3) was 22 nM (active).
